Experimental data published in ChEMBL document CHEMBL3988442, “University of Dundee, Small-Polar-MMV Screening Library” (2021).
For some assays here: Entries with a potency or affinity are not part of this list.

Assays:
Set-up in all cases: scale not given: direction of the effect not stated beside the values
[1] = target: Protein translocase subunit SecA (Escherichia coli (strain K12)) (UniProt P10408); assay: Assay to Identify E. coli SecA ATPase Inhibitors; type: functional; details: 30 µM
[2] = target: T1, Ubiquitin-activating enzyme e1, putative (Leishmania donovani (strain BPK282A1)) (UniProt E9BSI1); assay: Leishmania donovani Ubiquitin Activating Enzyme (LdE1); type: functional; details: 30 µM
T1 sequence (whole entry): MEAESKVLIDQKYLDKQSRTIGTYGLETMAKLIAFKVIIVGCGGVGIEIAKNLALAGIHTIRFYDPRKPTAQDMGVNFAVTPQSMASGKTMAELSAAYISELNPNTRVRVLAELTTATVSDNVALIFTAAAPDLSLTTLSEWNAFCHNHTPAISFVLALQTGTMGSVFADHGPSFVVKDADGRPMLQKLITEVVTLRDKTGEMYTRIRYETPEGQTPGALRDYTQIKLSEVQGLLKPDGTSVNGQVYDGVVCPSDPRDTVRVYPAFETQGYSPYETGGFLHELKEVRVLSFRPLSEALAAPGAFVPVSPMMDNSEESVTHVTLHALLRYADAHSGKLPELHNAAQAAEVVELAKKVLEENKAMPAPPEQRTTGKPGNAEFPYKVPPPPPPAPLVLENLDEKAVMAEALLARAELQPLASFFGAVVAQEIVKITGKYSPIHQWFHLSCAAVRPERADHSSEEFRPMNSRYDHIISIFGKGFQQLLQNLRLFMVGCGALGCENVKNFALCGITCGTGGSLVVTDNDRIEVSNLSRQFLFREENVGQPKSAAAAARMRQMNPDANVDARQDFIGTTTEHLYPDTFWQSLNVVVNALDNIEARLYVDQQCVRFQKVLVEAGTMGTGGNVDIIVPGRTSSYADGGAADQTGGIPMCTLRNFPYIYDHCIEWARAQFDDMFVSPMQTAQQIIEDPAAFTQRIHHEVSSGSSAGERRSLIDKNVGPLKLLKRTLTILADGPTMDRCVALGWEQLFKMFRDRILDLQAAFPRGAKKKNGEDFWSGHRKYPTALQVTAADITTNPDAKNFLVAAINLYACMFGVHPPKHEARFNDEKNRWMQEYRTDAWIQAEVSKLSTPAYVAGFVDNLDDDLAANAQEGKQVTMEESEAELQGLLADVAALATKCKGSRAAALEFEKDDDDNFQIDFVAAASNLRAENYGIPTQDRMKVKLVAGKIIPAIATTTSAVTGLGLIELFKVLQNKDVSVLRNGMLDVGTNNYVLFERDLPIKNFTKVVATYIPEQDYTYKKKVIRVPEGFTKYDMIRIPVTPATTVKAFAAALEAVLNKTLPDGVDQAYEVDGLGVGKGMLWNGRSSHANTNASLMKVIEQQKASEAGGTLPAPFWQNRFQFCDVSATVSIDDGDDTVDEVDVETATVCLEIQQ

[3] = target: Sialic acid-binding Ig-like lectin 9 (Homo sapiens) (UniProt Q9Y336); assay: Hs-Siglec9 ALPHAscreen SOP 20170721; details: 10 µM
Sequence of Sialic acid-binding Ig-like lectin 9 (Homo sapiens) (Q9Y336 whole entry): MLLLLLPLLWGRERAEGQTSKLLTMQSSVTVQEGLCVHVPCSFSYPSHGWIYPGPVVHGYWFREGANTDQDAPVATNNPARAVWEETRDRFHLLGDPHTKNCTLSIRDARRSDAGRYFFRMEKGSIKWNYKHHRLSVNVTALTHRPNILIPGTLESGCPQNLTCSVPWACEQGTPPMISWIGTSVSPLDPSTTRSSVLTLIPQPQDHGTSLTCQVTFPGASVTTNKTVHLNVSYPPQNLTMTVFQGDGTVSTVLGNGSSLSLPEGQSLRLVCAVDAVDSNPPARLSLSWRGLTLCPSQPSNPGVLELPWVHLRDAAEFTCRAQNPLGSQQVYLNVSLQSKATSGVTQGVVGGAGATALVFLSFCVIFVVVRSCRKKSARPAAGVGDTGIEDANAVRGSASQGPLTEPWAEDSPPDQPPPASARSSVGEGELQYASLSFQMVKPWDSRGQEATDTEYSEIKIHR

Trypanosoma cruzi = assay: Trypanosoma cruzi phosphomannomutase and mannose-1-phosphate guanylyltransferase assay; type: functional; details: 10 µM
[4] = target: T2, Arginase-2, mitochondrial (Homo sapiens) (UniProt P78540); assay: in vitro enzyme assay to detect the production of urea directly proportional to the activity of Arginase II; type: functional; details: 33.3 µM; note: in the data most compounds retested in dose-response had high values
T2 sequence (whole entry): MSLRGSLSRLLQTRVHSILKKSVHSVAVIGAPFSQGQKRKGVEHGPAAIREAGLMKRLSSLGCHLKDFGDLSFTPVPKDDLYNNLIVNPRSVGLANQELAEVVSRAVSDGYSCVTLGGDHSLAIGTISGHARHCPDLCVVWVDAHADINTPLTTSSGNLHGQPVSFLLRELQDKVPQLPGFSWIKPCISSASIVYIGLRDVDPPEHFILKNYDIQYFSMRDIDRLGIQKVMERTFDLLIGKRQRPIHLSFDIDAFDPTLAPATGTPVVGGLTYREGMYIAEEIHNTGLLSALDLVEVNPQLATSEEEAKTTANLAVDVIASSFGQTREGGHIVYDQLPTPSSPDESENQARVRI

[5] = target: T3, Proteasome subunit beta (Trypanosoma cruzi) (UniProt O96673); assay: Trypanosoma cruzi proteasome chymotrypsin-like activity (TcProtChymo) assay.; note: in the data most compounds retested in dose-response had high values; type: functional; details: 9.37 µM
T3 sequence (whole entry): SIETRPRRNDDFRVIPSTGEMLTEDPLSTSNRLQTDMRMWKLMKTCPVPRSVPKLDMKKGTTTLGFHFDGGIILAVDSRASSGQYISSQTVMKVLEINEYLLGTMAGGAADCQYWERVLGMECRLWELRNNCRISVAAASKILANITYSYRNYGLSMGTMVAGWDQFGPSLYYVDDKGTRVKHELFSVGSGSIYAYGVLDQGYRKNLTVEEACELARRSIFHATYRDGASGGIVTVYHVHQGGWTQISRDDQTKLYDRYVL

Homo sapiens = organism: Homo sapiens; assay: To identify inhibition of the IFN signalling (Jak-Stat) pathway via expression of an eGFP reporter gene under the control of an IFN-stimulated response element (ISRE) containing MxA promoter.; type: functional; details: 30 µM
[6] = target: T4, Tyrosyl-tRNA synthetase, putative (Trypanosoma cruzi (strain CL Brener)) (UniProt Q4DSP6); assay: Trypanosoma cruzi tyrosyl tRNA synthetase (TcYRS) _High Tyrosine SOP; type: functional; details: 30 µM; note: in the data most compounds retested in dose-response had high values
T4 sequence (whole entry): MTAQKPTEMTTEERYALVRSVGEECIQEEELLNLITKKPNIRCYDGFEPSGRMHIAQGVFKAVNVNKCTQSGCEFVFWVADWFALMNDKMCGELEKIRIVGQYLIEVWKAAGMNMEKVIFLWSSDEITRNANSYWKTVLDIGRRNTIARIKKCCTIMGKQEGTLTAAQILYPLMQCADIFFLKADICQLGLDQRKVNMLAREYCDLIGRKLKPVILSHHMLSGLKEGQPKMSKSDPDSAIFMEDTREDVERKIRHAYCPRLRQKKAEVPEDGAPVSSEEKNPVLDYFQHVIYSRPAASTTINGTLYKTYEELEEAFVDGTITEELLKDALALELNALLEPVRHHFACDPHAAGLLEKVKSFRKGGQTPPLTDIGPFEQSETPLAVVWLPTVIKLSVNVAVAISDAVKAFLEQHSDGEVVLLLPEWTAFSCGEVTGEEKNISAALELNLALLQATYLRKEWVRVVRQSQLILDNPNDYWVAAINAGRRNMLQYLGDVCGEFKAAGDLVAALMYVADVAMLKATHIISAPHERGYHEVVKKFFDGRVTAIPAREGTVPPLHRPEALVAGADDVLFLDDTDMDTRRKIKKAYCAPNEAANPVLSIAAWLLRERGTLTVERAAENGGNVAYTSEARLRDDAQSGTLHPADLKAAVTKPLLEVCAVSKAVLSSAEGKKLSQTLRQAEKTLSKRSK

[7] = target: T4, Tyrosyl-tRNA synthetase, putative (Trypanosoma cruzi (strain CL Brener)); assay: Trypanosoma cruzi tyrosyl tRNA synthetase (TcYRS) SOP; type: functional; details: 30 µM
[8] = target: Chromo domain-containing protein 1 (Saccharomyces cerevisiae (strain ATCC 204508 / S288c) (Baker's yeast)) (UniProt P32657); assay: ScCHD-1 Enzyme Inhibition Assay; type: functional; details: 30 µM; note: in the data most compounds retested in dose-response had high values
Sequence of Chromo domain-containing protein 1 (Saccharomyces cerevisiae (strain ATCC 204508 / S288c) (Baker's yeast)) (P32657 whole entry, the tested form may be a part): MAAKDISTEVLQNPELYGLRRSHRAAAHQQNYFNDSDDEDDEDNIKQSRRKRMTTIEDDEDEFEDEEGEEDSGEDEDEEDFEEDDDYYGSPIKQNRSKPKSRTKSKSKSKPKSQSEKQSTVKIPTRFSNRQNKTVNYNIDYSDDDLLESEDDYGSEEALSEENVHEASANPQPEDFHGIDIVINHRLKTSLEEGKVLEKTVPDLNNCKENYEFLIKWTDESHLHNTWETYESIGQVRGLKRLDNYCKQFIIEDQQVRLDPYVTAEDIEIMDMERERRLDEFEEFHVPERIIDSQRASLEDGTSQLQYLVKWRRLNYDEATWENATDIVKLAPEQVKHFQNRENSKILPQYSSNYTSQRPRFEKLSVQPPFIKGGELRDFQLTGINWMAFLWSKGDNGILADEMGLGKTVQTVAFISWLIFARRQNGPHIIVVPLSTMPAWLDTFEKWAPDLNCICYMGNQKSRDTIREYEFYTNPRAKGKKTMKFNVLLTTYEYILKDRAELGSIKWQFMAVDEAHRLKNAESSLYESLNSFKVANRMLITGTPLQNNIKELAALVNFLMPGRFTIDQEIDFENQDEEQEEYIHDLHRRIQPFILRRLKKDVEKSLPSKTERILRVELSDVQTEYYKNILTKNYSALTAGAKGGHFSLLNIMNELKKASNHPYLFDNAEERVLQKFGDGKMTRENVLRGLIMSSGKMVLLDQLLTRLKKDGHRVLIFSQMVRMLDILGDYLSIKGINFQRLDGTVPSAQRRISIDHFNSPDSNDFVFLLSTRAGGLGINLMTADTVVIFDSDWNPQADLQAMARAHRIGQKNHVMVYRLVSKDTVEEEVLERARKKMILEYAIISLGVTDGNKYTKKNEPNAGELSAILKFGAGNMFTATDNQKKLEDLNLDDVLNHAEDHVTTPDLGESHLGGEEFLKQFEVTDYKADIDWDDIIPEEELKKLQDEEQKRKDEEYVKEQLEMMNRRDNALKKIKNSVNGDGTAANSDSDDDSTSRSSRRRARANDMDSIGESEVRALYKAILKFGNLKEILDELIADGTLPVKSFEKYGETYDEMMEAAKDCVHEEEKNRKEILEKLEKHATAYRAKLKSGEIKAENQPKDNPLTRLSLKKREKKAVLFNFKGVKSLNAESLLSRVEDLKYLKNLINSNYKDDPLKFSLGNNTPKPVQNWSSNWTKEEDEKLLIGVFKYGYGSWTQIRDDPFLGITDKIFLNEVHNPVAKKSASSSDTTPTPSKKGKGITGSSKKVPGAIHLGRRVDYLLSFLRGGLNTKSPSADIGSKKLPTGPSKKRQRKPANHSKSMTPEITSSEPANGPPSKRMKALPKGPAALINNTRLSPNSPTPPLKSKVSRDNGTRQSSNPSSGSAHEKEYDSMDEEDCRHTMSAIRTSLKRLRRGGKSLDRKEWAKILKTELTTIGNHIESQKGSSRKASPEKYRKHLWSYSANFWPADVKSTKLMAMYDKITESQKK

Sequence of Protein translocase subunit SecA (Escherichia coli (strain K12)) (P10408 whole entry): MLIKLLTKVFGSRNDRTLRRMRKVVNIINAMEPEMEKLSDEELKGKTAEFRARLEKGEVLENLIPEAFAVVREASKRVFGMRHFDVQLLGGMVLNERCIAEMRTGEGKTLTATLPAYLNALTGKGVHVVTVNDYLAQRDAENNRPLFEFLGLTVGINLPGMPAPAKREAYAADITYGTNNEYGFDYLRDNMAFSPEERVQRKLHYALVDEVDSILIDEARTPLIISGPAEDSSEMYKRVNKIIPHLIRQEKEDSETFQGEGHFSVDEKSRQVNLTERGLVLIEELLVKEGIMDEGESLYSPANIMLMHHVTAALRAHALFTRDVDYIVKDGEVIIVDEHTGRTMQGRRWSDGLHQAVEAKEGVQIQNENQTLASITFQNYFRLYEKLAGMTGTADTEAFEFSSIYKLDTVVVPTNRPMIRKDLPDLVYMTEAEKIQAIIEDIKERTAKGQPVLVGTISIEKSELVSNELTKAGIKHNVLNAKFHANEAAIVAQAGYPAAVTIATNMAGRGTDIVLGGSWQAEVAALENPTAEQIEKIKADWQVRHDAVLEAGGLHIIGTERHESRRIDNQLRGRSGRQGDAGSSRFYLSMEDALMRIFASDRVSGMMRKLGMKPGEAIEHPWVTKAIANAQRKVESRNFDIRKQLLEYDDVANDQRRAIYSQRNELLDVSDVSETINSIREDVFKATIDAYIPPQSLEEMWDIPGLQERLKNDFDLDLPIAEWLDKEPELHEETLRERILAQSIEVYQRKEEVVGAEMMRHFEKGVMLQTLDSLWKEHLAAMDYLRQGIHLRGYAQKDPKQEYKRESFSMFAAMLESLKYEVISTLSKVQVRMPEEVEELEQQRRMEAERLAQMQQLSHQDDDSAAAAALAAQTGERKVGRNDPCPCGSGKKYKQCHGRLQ

Row | SMILES | Percent Effect [1] | Percent Effect [2] | Percent Effect [3] | Percent Effect (Trypanosoma cruzi) | Percent Effect [4] | Percent Effect [5] | Percent Effect (Homo sapiens) | Percent Effect [6] | Percent Effect [7] | Percent Effect [8]
1 | CC(Cn1cccn1)NC(=O)NCc1cccs1 (stereo not given) | -2.75% | -66.7% | 2.38% | -4.82% | 0.887% | 13% | 10.9% | 3.68% | 7.69% | -11.3%
2 | Cc1nc([C@@H]2C[C@@H]3CCN(C(=O)Cc4ccsc4)C[C@H]3O2)no1 | -3.1% | -1.3% | -5.06% | -3.21% | -1.62% | 10.5% | -23.3% | -1.58% | 0% | -2.29%
3 | O=C(c1ccncc1)N1CCC2(CC1)CC(Oc1cccnc1)CO2 (stereo not given) | -6.1% | -16.9% | 6.5% | 2.43% | -2.02% | 5.91% | -1.58% | 3.68% | 2.56% | -0.282%
4 | COc1ccc(C2CC(=O)Nc3c2cnn3C2CCCC2)cc1 (stereo not given) | -8.84% | -2.7% | -0.717% | 2.62% | 2.45% | 5.31% | 8.51% | 6.92% | 4.88% | -1.74%
5 | O=C(c1ccc(F)cc1F)N1CC[C@H](O)[C@@H](N2CCOCC2)CC1 | -1.33% | 6.67% | 3.3% | -1.58% | 3.98% | 3.94% | 12.8% | 2.12% | 7.5% | -18.1%
6 | Cc1nc(C)n(CC2CN(CCCOc3ccccc3C)CCO2)n1 (stereo not given) | -2.1% | -2.67% | -2.65% | 1.61% | 2.66% | 0.763% | 7.57% | -0.526% | -7.69% | -5.97%
7 | Cn1cc(-c2nnn3c2COC(CNCc2nccs2)C3)cn1 (stereo not given) | -3.81% | 11.7% | 1% | 4.19% | 10.5% | 11.6% | 6.11% | 5.79% | 17.9% | 8.68%
8 | CN(C)CCN1C(=O)CCC12CCN(C(=O)c1cccnc1)CC2 | -1.32% | 3.9% | -3.7% | -0.75% | 0.457% | 5.75% | 3.46% | 1.93% | 2.5% | -20.4%
9 | Cc1cccc(N2CC[C@@H]3CN(Cc4csc(C)n4)CCO[C@@H]3C2)n1 | -6.02% | -14.3% | -1.28% | 6.52% | -6.88% | 7.15% | -15.6% | 1.58% | -5.13% | -0.609%
10 | c1ncn(CC2CCCN2Cc2cn3ccsc3n2)n1 (stereo not given) | -3.52% | 5.13% | -17.1% | 7.61% | -1.23% | -4.86% | -3.77% | 2.39% | 6.02% | 1.9%
11 | CCO[C@H]1CO[C@@]2(CCCN(S(=O)(=O)c3ccccc3)C2)C1 | -1.1% | 24.7% | -3.22% | -3.02% | 11.3% | 17.7% | 10.2% | 2.63% | 0% | 6.62%
12 | O=C(c1cc2cc(F)ccc2[nH]1)N1CCC(Nc2cccnn2)CC1 | -5.68% | 7.79% | -3.05% | -8.21% | -12.9% | 10.7% | 14% | 0.98% | -2.35% | -5.32%
13 | CN1CCCN(c2nccc(-c3c[nH]nc3C3CCCCC3)n2)CC1 | 2.25% | 8% | -4.76% | -6.22% | 1.33% | 24% | 23% | 0.526% | 2.56% | -14.2%
14 | CC(C)N1CCCC2(CCN(C(=O)CCCn3ccnc3)C2)C1=O (stereo not given) | -6.84% | 2.7% | 0.678% | -2.62% | -1.75% | 13.4% | -5.32% | 4.79% | 12.2% | -0.546%
15 | Cc1cc(C)n(CC2CCCCN2C(=O)c2ccc3nncn3c2)n1 (stereo not given) | -7.43% | 8% | 0.804% | 2.01% | -1.77% | 8.06% | 6.43% | 5.79% | 10.3% | -4.66%
16 | COCC(=O)N1CC[C@@H](O)[C@@H]1Cc1ccccc1 | -2.38% | 3.9% | -3.29% | 1.27% | -4.45% | 6.27% | -19.5% | -5.79% | 0% | -0.374%
17 | Cc1cnn(CC2CN(CC(=O)NCCc3cccs3)CCO2)c1 (stereo not given) | -3.45% | 0% | 6.55% | -4.62% | 0.887% | 3.48% | 9.62% | 4.74% | -2.56% | -0.407%
18 | CC(C)CN1CCN(C)C2(CCN(Cc3ccsc3)CC2)C1=O | -3.52% | 6.49% | -3% | 0.188% | 1.83% | -2.49% | -6.74% | 7.73% | 10% | 1.23%
19 | CN(c1ccncn1)C1CC2(CCN(C(=O)c3ccsc3)C2)C1 (stereo not given) | -2.12% | 22.7% | 0.226% | 3.55% | -4.42% | 17.2% | 11.8% | 0% | 17.5% | -21.9%
20 | O=C1CC2(CCN(CC3CC3)C2)CN1c1ccc2c(c1)OCO2 (stereo not given) | -2.02% | 16.9% | -7.72% | 1.07% | 25.9% | 21.6% | -0.411% | 12.1% | -48.7% | -4.12%
21 | O=C(COc1ccc2c(c1)CCC2)NS(=O)(=O)c1cncc(Br)c1 | -2.61% | 2.56% | 1.99% | 9.3% | -3.28% | 3.33% | 7.32% | -3.35% | 1.21% | 1.12%
22 | CC(NCc1c(C(C)C)nn(C)c1N1CCOCC1)C(N)=O (stereo not given) | -5.06% | 7.69% | -15.9% | -3.66% | -1.23% | 14.8% | 16.4% | 0.478% | 8.43% | -6.18%
23 | CC1CCCN(C(=O)c2cccc(CS(C)(=O)=O)c2)C1 (stereo not given) | 0.484% | 15.4% | -22.1% | 2.72% | -0.41% | 22.4% | 6.02% | 4.31% | 22.9% | 20.9%
